Experimental data from PubChem BioAssay (NCI).
About 83,000 compounds went through this panel and 20% of them were active in at least one assay; those are over-represented in the sample as a whole.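 Results are percent growth after 48 hours of single-concentration exposure. 100 means growth as in untreated cells, lower positive values show inhibition; negative values down to -100 show cell death.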 Unmarked numbers belong to inactive results. Activity calls are given as the source filed them. How the source made its calls: active means growth percent below 10; inactive means the rest.

How the values were obtained:
Test in all cases: NCI-60 one-dose screen, 48 h (100 = growth as untreated, 0 = no growth, -100 = all killed)
Conditions in all cases: 10 µM unless noted
[1] = system: SK-MEL-2 melanoma
[2] = system: EKVX NSCLC
[3] = system: SN12C renal
[4] = system: UO-31 renal
[5] = system: TK-10 renal
[6] = system: ACHN renal
[7] = system: CAKI-1 renal
[8] = system: A498 renal
[9] = system: CCRF-CEM leukemia
[10] = system: MOLT-4 leukemia

| SMILES | growth [1] | growth [2] | growth [3] | growth [4] | growth [5] | growth [6] | growth [7] | growth [8] | growth [9] | growth [10] |
| --- | --- | --- | --- | --- | --- | --- | --- | --- | --- | --- |
| CN(C)S(=O)(=O)c1ccc(-c2nc(C(Cl)Cl)nc3cc(-c4ccccc4)nn23)cc1 | 112% | 80% | 81.1% | 88.8% | 101% | 43.4% | 73.1% | 106% | 77.3% | 63.4% |
| CCOC(=O)c1ccc(NC2=CC(=O)C(C)=C(C)C2=O)cc1 | 96.1% | 94.6% | 93.8% | 73.9% | 137% | 89.9% | 69.3% | 84.3% | 54.4% | 41.3% |
| Cc1ccccc1NC(=O)Nc1nc2ccc([N+](=O)[O-])cc2s1 | -9.75% (active) | 10.3% | 6.76% (active) | 9.02% (active) | 12.2% | 3.8% (active) | -19.4% (active) | -24.7% (active) | 16.2% | 12.5% |
| CN1CCN(c2ccc(Nc3nc(NCCNS(=O)(=O)c4ccc5ccccc5c4)c4sccc4n3)cc2)CC1 | 103% | 86.2% | 79.6% | 68.9% | 127% | 86.8% | 69.5% | 86.9% | 41.9% | 41.6% |
| Clc1ccc(CSc2nnc(-c3ccc(Cl)cc3)n2-c2ccccc2)cc1 | 85.9% | 86.6% | 82.9% | 68.2% | 93.3% | 55.5% | 62.9% | 68% | 97.4% | 92% |
| CCCCCCCCCCCC(=O)NC(C)(C)C(=O)N1CCCC1C(=O)NC(C)(C)C(=O)NC(C)(C)C(=O)N1CCCC1C(=O)NC(C)(C)C(=O)NC(C)(C)C(=O)N1CCCC1C(=O)NC(C)C(=O)NCCC(=O)NC(C)C(=O)NC(C)(C)C(=O)NC(C)(C)C(=O)NC(C)(C)C(=O)NCCC(=O)NC(C)(C)C(=O)NC(C)(C)C(=O)NC(C)(C)C(=O)NC(C)C(=O)NCCC(=O)O (stereo not given) | -96.2% (active) | -88.5% (active) | -94% (active) | -99.7% (active) | -97.1% (active) | -100% (active) | -94.2% (active) | -98.5% (active) | -55.6% (active) | -67.9% (active) |
| Cc1ccc(/C(N)=N/C(N)=N/c2nc3ccccc3s2)cc1 | 114% | 67.7% | 60.2% | 87% | 136% | 66.8% | 76.8% | 121% | 78.9% | 75.9% |
| COC(=O)c1cccc(NC2=C(Cl)C(=O)c3nc(C)ccc3C2=O)c1 | 101% | 54.3% | 93.1% | 48.5% | 128% | 0.427% (active) | 103% | 71% | 5.63% (active) | 19.7% |
| COc1ccc2c(c1)c(-c1nc(N)nnc1-c1c[nH]c3ccccc13)cn2C | 52.6% | 43.9% | 53.6% | 50.9% | 92.8% | 44.7% | 31.1% | 4.9% (active) | 28.7% | 25.5% |
| O=C(/C=C/c1ccccc1Cl)Nc1ncc(Cc2cc(Cl)ccc2Cl)s1 | 30.4% | 37.6% | 34.1% | 48.2% | 61.2% | 31.3% | 36.6% | -16.6% (active) | 14% | 24% |
| COc1cc2c3c(cc4c5c(ccc4c3c1OC)OCO5)N(CCN(C)C)C2=O | -44.5% (active) | -22% (active) | -5.44% (active) | -53.9% (active) | -4.01% (active) | -51.4% (active) | -26.6% (active) | -77.6% (active) | 1.57% (active) | 3.85% (active) |
| CCc1cc(OC(=O)N2CCN(CCC(C)(COC(C)(C)C)COC(C)(C)C)CC2)ccc1Nc1cc(-c2ccc(-n3cccn3)cc2)[nH]n1 | 102% | 66.1% | 62.1% | 81.3% | 103% | 81% | 64.9% | 81.2% | 56.7% | 52.9% |
| Clc1ccc2[nH]cc(-c3nn4cc(-c5cccnc5)nc4s3)c2c1 | 101% | 84.1% | 96.6% | 71.6% | 184% | 87.8% | 69.7% | 109% | 84.3% | 94.5% |
| C#C[C@]1(O)CC[C@H]2[C@@H]3CC=C4c5sc(Nc6ccc(C)cn6)nc5CC[C@]4(C)[C@H]3CC[C@@]21C | -25.1% (active) | -21.7% (active) | 45.9% | -63.7% (active) | 18.6% | 17.4% | -74.1% (active) | -26.5% (active) | 10.6% | -42.3% (active) |
| CC1=C(C)C(=O)C(Nc2ccc(C)c(C)c2)=C(Br)C1=O | 112% | 34.2% | 98.7% | 90.8% | 157% | 102% | 94% | 91.1% | -16.8% (active) | -14.7% (active) |
| NC1=NC2(CCCC2)N(c2ccc(S(=O)(=O)Nc3nccs3)cc2)C(N)=N1 | 116% | 98.7% | 102% | 83.6% | 104% | 103% | 93.6% | 120% | 95.9% | 102% |
| N#Cc1c(-c2cccs2)cc(-c2cnccn2)nc1SCC(=O)N/N=C/c1cccs1 | 78.5% | 59% | 52.1% | 89.1% | 65.1% | 49.8% | 30% | 25.5% | 90.6% | 85.2% |
| O=C(CCCCCCNC(=O)C(O)(O)C(F)(F)F)Nc1ccc(Cl)cc1 | -13.7% (active) | 39.2% | 29.8% | 8.11% (active) | 3.6% (active) | 0.488% (active) | 3.96% (active) | 9% (active) | 22.4% | 15.8% |
| Cc1ccc(C(=O)Nc2ccc(CNCCN3CCNCC3)c(C(F)(F)F)c2)cc1C#Cc1cnc2cccnn12 | 64% | 29.6% | 76.2% | 76.7% | 129% | 57% | 75.9% | -33.4% (active) | -39.7% (active) | -49.5% (active) |
| COc1ccc(C(C)=C(c2ccc(OCCN(C)C)cc2)c2ccc(OCCN(C)C)cc2)cc1 | -70.3% (active) | 13.5% | 0.111% (active) | -59.4% (active) | -56.1% (active) | -46% (active) | -69.1% (active) | -38.9% (active) | -23.6% (active) | -37.6% (active) |
| Fc1ccc2nc(-c3cnn4cccnc34)sc2c1 | 119% | 61.8% | 90.2% | 46.8% | 123% | 78.9% | 68.9% | 89.7% | 102% | 80.3% |
| C#C[C@]1(O)CC[C@H]2[C@@H]3CC=C4c5sc(N6CCN(C)CC6)nc5CC[C@]4(C)[C@H]3CC[C@@]21C | 36.8% | 68.5% | 76.6% | 77.2% | 100% | 47.2% | 54.2% | 86% | -8.52% (active) | 1.27% (active) |
| Oc1[nH]c2ccc(Cl)cc2c1N=Nc1nc(N=Nc2c(O)[nH]c3ccc(Cl)cc23)nc(N2CCOCC2)n1 | 65.3% | 85.2% | 43.9% | 78.7% | 118% | 74.5% | 72% | 21.6% | 20.3% | 62.5% |
| Cc1ccc(S(=O)(=O)NCCCNc2nc(Nc3ccc(N4CCN(C)CC4)cc3)nc3ccsc23)cc1 | 92.9% | 78.8% | 58.3% | 50.7% | 124% | 11.7% | 14.5% | 56.2% | 18.1% | 9.91% (active) |
| COC(=O)c1cccc(NC2=C(Cl)C(=O)C(C)=C(C)C2=O)c1 | 98% | 92.2% | 92.6% | 89.4% | 150% | 104% | 94.2% | 87.7% | 6.54% (active) | 11.3% |
| O=C(CCl)Nc1ccc(NC(=O)c2cc(Cl)ccc2O)c(Cl)c1 | 92% | 95.9% | 68.4% | 54.7% | 129% | 85.8% | 59.2% | 100% | 9.8% (active) | 25.7% |
